Assay results reported in PubChem BioAssay (Tox21).
Values joined by “and” are separate entries in the source; they are usually repeats but may differ in a detail not shown here. Equal entries are not always repeated. More than one record can exist for a structure, and the calls need not agree. Active and inactive are the calls of the source. Entries that show only a call come without a potency. Unless noted, calls follow the shape of the dose curve; as a rule, active = well fitted curve in the direction sought with a large enough effect in the repeat runs; inconclusive = weak or mixed curves; inactive = no such curve, though single readings can be large; an effect the other way counts as inactive or inconclusive.

Assays:
[1] = qHTS assay to identify small molecule antagonists of the thyroid receptor (TR) signaling pathway - cell viability counter screen (AID 743064); also: nearly all actives have a fitted effect of over 50% in size
In short: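 GH3.TRE-Luc rat pituitary cells dosed after 4 hr plating, co-stimulated with T3 at 1 nM final, incubated 23.5 h at 37 C. Viability measured in the same wells by CellTiter-Fluor fluorescence after 30 min further at 37 C.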

[2] = qHTS assay to identify small molecule antagonists of the thyroid receptor (TR) signaling pathway (AID 743065); also: series mostly up to about 70 µM; nearly all actives have a fitted effect of over 55% in size
In short: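 GH3.TRE-Luc rat pituitary cells (two TREs driving luciferase) were dosed with compound, then stimulated with 1 nM T3 (final) for 23.5 h at 37 C. ONE-Glo luminescence was the read-out, with CellTiter-Fluor fluorescence as the cytotoxicity counter-screen.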

[3] = tested on: thyroid hormone receptor (rat, GH3 cells); assay: qHTS assay to identify small molecule agonists of the thyroid receptor (TR) signaling pathway (AID 743066; calls by dose curve)
[4] = target: Estrogen receptor (Homo sapiens) (UniProt P03372); assay: qHTS assay to identify small molecule antagonists of the estrogen receptor alpha (ER-alpha) signaling pathway (AID 743069; active = well fitted curve in the direction sought with a large enough effect in the signal ratio in the repeat runs, not every such curve was filed as active; inconclusive = weak or mixed curves, or effect the other way; inactive = no such curve, though single readings can be large or run the other way; the % refers to the signal ratio)
In short: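 Beta-lactamase FRET fluorescence is read after 2 hr at room temperature with LiveBLAzer B/G substrate. Before that, ER-alpha-bla HEK293 cells sit 4 hr after plating, then receive compound plus 17beta-estradiol and incubate 18 hr at 37C.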

[5] = qHTS assay to identify small molecule antagonists of the estrogen receptor alpha (ER-alpha) signaling pathway - cell viability counter screen (AID 743074; calls by dose curve;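 also: HEK293 cells carrying ER-alpha-UAS-bla reporter stimulated with 17beta-estradiol; nearly all actives have a fitted effect of over 45% in size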; also: potency is read from the fitted curve at half-maximal effect)
[6] = target: Estrogen receptor (Homo sapiens) (UniProt P03372); assay: qHTS assay to identify small molecule agonists of the estrogen receptor alpha (ER-alpha) signaling pathway (AID 743075; calls by dose curve;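 also: HEK293 GripTite cells with ER-alpha and UAS-driven beta-lactamase reporter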; also: potency is read from the fitted curve at half-maximal effect)
[7] = target: Estrogen receptor (Homo sapiens) (UniProt P03372); assay: qHTS assay to identify small molecule agonists of the estrogen receptor alpha (ER-alpha) signaling pathway using the BG1 cell line (AID 743079); also: nearly all actives have a fitted effect of over 20% in size; also: potency is read from the fitted curve at half-maximal effect
[8] = qHTS assay to identify small molecule antagonists of the estrogen receptor alpha (ER-alpha) signaling pathway using the BG1 cell line (AID 743080; calls by dose curve;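 also: BG1 cells stimulated with 17beta-estradiol alongside compound; series mostly up to about 70 µM; nearly all actives have a fitted effect of over 25% in size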)
In short: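 Readout is ONE-Glo luminescence, taken 30 min at room temperature after reagent addition, preceded by a CellTiter-Fluor viability read; BG1-Luc-4E2 cells had received compound and 17beta-estradiol for 21.5 h at 37 C.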

[9] = qHTS assay to identify small molecule antagonists of the estrogen receptor alpha (ER-alpha) signaling pathway using the BG1 cell line - cell viability counter screen (AID 743081);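 also: compound given together with 17beta-estradiol as the ER stimulus; series mostly up to about 70 µM; nearly all actives have a fitted effect of over 45% in size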
Aromatase (Homo sapiens) = Aromatase (Homo sapiens) (UniProt P11511); assay: qHTS assay to identify aromatase inhibitors (AID 743083); also: series mostly up to about 70 µM; nearly all actives have a fitted effect of over 55% in size
Aromatase (Homo sapiens), sequence (P11511 whole entry, looked up): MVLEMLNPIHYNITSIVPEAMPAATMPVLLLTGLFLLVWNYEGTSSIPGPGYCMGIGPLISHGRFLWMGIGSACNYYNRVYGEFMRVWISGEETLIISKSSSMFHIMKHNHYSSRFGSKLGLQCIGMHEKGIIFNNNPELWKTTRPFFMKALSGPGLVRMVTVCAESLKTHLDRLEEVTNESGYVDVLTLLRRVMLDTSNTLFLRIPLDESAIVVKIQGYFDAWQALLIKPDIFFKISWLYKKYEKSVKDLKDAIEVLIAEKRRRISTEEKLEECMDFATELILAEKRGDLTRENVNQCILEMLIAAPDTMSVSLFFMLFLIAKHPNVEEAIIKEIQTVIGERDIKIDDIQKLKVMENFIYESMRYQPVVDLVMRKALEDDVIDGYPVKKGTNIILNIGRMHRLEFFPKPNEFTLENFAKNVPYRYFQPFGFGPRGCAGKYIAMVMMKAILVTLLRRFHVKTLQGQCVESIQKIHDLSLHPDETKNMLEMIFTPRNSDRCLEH

Estrogen receptor (Homo sapiens), sequence (P03372 whole entry, looked up): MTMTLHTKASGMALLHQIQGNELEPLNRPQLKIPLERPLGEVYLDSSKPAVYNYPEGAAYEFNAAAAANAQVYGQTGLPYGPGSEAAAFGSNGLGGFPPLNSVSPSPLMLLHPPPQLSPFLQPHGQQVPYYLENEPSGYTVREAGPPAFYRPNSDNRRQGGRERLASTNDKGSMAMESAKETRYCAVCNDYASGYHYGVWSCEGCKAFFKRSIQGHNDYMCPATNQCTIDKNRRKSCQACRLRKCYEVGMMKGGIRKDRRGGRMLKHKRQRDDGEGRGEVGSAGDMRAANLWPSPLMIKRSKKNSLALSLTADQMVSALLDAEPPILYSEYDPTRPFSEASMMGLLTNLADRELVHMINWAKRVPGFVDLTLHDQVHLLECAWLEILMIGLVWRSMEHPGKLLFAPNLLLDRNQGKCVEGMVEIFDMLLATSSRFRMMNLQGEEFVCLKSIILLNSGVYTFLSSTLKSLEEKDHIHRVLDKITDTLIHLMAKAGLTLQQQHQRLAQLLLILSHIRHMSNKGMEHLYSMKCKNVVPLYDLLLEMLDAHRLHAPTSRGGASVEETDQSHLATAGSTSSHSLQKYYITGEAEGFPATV

SMILES | Potency [1] | Potency [2] | outcome [3] | Potency [4] | Potency [5] | Potency [6] | Potency [7] | Potency [8] | outcome [9] | Potency (Aromatase (Homo sapiens)) | activity change, negative = cytotoxic [1]
COC(=O)c1ccccc1C(=O)OC | inactive | inactive | inactive | inactive | inactive | inactive | inactive | inactive | inactive | inactive | 
NCCc1ccc(O)cc1 | inactive | inactive | inactive | inactive | inactive | inactive | inactive and 68 µM (active) | inactive | inactive | inactive | 
O=NN1CCCC1 | inactive | inactive | inactive | inactive | inactive | inactive | inactive | inactive | inactive | inactive | 
c1cc2c3c(cccc3c1)CC2 | inactive | inactive | inactive | inactive | inactive | inactive | inactive | inactive | inactive | inactive | 
COP(N)(=O)SC (centres undefined) | inactive | inactive | inactive | inactive | inactive | inactive | inactive | inactive | inactive | inactive | 
CCC12COCN1COC2 | inactive | inactive | inactive | inactive | inactive | inactive | inactive | inactive | inactive | inactive | 
Cc1ccc(N)cc1N | inactive | inactive | inactive | inactive | inactive | inactive | inactive | inactive | inactive | inactive | 
O=S(=O)(c1ccc(O)cc1)c1ccc(O)cc1 | inactive | inactive | inactive | inactive | inactive | 15.6 µM [inconclusive] (active) and 24.5 µM [inconclusive] (active) | 3.88 µM (active) and 1.93 µM (active) | inactive | inactive | inactive | 
O=C1CCCN1 | inactive | inactive | inactive | inactive | inactive | inactive | inactive and 48.6 µM (active) | inactive | inactive | inactive | 
CCOP(OCC)OCC | inactive | inactive | inactive | inactive | inactive | inactive | inactive | inactive | inactive | inactive | 
C=C(C)CCl |  | inactive | inactive | inactive | inactive | inactive | inactive | inactive | inactive | inactive | -10.5% [at 8.44 µM] (inactive)
Cc1ccc([N+](=O)[O-])cc1C | inactive | inactive | inactive | inactive | inactive | inactive | inactive | inactive | inactive | inactive | 
COC(=O)NS(=O)(=O)c1ccc(N)cc1 | inactive | inactive | inactive | inactive | inactive | inactive | inactive | inactive | inactive | inactive | 
CNC(=O)Oc1ccccc1OC(C)C | inactive | inactive | inactive | inactive | inactive | inactive | inactive | inactive | inactive | inactive | 
O=c1[nH]c2ccccc2c(=O)o1 | inactive | inactive | inactive | inactive | inactive | inactive | inactive | inactive | inactive | inactive | 
C1CN2CCN1CC2 | inactive | inactive | inactive | inactive | inactive and 4.36 µM (active) | inactive | inactive | inactive | inactive | inactive | 
CC(C)OC(=O)Nc1ccccc1 | inactive | inactive | inactive | inactive | inactive | inactive | 30.7 µM (active) and 54.5 µM (active) | inactive | inactive | inactive | 
CN(C)CCO | inactive | inactive | inactive | inactive | inactive | inactive | inactive | inactive | inactive | inactive | 
CC(C)C1(C)N=C(c2nc3ccccc3cc2C(=O)O)NC1=O (centres undefined) | inactive | inactive | inactive | inactive | inactive | inactive | inactive | inactive | inactive | inactive | 
CCCCOC(=O)c1ccccc1C(=O)OCCCC | inactive | inactive | inactive | inactive | inactive | inactive | 77 µM (active) and inactive | inactive | inactive | inactive | 
O=[N+]([O-])c1ccccc1 | inactive | inactive | inactive | inactive | inactive | inactive | inactive | inactive | inactive | inactive | 
BrCCBr | inactive | inactive | inactive | inactive | inactive | inactive | inactive | inactive | inactive | inactive | 
O=c1n(Cl)c(=O)n(Cl)c(=O)n1Cl | inactive | inactive | inactive | inactive | inactive | inactive | inactive | inactive | inactive | inactive | 
c1ccc(-c2ccccc2)cc1 | inactive | inactive | inactive | inactive | inactive | inactive | inactive | inactive | inactive | inactive | 

SMILES | Potency [1] | Potency [2] | outcome [3] | Potency [4] | Potency [5] | Potency [6] | Potency [7] | Potency [8] | outcome [9] | Potency (Aromatase (Homo sapiens)) | activity change, negative = cytotoxic [1]
Cc1[nH]c(=O)n(C(C)(C)C)c(=O)c1Cl | inactive | inactive | inactive | inactive | inactive | inactive | inactive | inactive | inactive | inactive | 
CC(=O)C=C(C)C | inactive | inactive | inactive | inactive | inactive | inactive | inactive | inactive | inactive | inactive | 
CCOC(=O)c1ccccc1C(=O)OCC | inactive | inactive | inactive | inactive | inactive | inactive | inactive | inactive | inactive | inactive | 
CC(Oc1ccc(Cl)cc1Cl)C(=O)O (centres undefined) | inactive | inactive | inactive | inactive | inactive | inactive | inactive | inactive | inactive | inactive | 
CC(C#N)CCC#N (centres undefined) | inactive | inactive | inactive | inactive | inactive | inactive | inactive | inactive | inactive | inactive | 
Clc1ccc(Cl)cc1 | inactive | inactive | inactive | inactive | inactive | inactive | inactive | inactive | inactive | inactive | 
CCCCCOC(=O)c1ccccc1C(=O)OCCCCC | inactive | inactive | inactive | inactive | inactive | inactive | inactive | inactive | inactive | inactive | 
ClCCBr | inactive | inactive | inactive | inactive | inactive | inactive | inactive | inactive | inactive | inactive | 
Cc1ccc(N)cc1Cl | inactive | inactive | inactive | inactive | inactive | inactive | inactive | inactive | inactive | inactive | 
CC(C)=C[C@@H]1[C@@H](C(=O)OCc2coc(Cc3ccccc3)c2)C1(C)C | inactive | inactive | inactive | inactive | inactive | inactive | inactive | inactive | inactive | inactive | 
O=C(O)c1ccccn1 | inactive | inactive | inactive | inactive | inactive | inactive | inactive | inactive | inactive | inactive | 
CCCCN(CC)C(=O)SCCC | inactive | inactive | inactive | inactive | inactive | inactive | inactive | inactive | inactive | inactive | 
CCOP(=S)(OCC)Oc1cnc2ccccc2n1 | inactive | inactive | inactive | inactive | inactive | inactive and 17.4 µM [inconclusive] (active) | inactive and 15.4 µM (active) | inactive | inactive | inactive | 
CCCCCCCCCCCC#N | inactive | inactive | inactive |  | inactive |  |  |  | inactive | inactive | 
CC(C)N1C(=O)c2ccccc2NS1(=O)=O | inactive | inactive | inactive | inactive | inactive | inactive | inactive | inactive | inactive | inactive | 
c1ccc2c(c1)oc1ccccc12 | inactive | inactive | inactive |  | inactive |  |  |  | inactive |  | 
CC(C)OC(=O)Nc1cccc(Cl)c1 | inactive | inactive | inactive | inactive | inactive | inactive | inactive |  | inactive | inactive | 
COC(=O)NC(=S)Nc1ccccc1NC(=S)NC(=O)OC | inactive | inactive | inactive | inactive |  | inactive | inactive | inactive | inactive | inactive | 
Nc1c(Cl)c(Cl)nc(C(=O)O)c1Cl | inactive | inactive | inactive | inactive | inactive | inactive | inactive | inactive | inactive | inactive | 
C#CCN(C)[C@H](C)Cc1ccccc1 | inactive | inactive | inactive | inactive | inactive | inactive | inactive | inactive | inactive | inactive | 
O=[N+]([O-])c1ccc([As](=O)(O)O)cc1 | inactive | inactive | inactive | inactive | inactive | inactive | inactive | inactive | inactive | inactive | 
O=C(NC(=O)c1c(F)cccc1F)Nc1cc(Cl)c(OC(F)(F)C(F)C(F)(F)F)cc1Cl (centres undefined) | inactive | inactive | inactive | inactive | inactive | inactive | inactive | inactive | inactive | inactive | 
Cc1ccccc1O | inactive | inactive | inactive | inactive | inactive | inactive | inactive | inactive | inactive | inactive | 
